Among the test systems are NCI-H23 lung; NCI-H226 lung; NCI-H322M lung; HOP-62 NSCLC; NCI-H460 lung; HOP-92 NSCLC; NCI-H522 lung; A549/ATCC NSCLC; 786-0 renal; COLO 205 colon.
Test in all cases: NCI-60 one-dose screen, 48 h (100 = growth as untreated, 0 = no growth, -100 = all killed)
Holding throughout (settings): 10 µM unless noted

The panel holds about 83,000 compounds, 20% with a hit somewhere; the sample as a whole holds those more often.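 Treatment: one concentration, 48 hours, 96-well format. Scoring: percent growth, with anything below 10 considered active.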 Values without a mark were called inactive. Calls of active or inactive are those of the source.

In the case of `CC(C)(C)CC(C)(C)n1nnnc1C(NC12CC3CC(CC(C3)C1)C2)c1ccccc1` (stereo not given), the growth in the assay with NCI-H23 lung was 90.8%; in the assay on NCI-H226 lung it was 84.2%; with NCI-H322M lung, 105%; with HOP-62 NSCLC it was 101%; in the assay with NCI-H460 lung it was 94.5%; with HOP-92 NSCLC, 87%. In addition, the growth is 74% in the assay on NCI-H522 lung, 80.7% in the assay with A549/ATCC NSCLC, 86.3% with 786-0 renal and 122% in the assay on COLO 205 colon.
As for `NCCCCCCNc1cc(-c2cccc(OC(F)(F)F)c2)nc2ccc(N3CCCC3)cc12`, the growth in the assay with NCI-H23 lung was 0.0621% (active); with NCI-H226 lung it was 81.2%; in the assay on NCI-H322M lung it was -13.1% (active); in the assay with HOP-62 NSCLC, -33.3% (active); with NCI-H460 lung, -91.8% (active); with HOP-92 NSCLC, 39.3%. The growth in the assay on NCI-H522 lung was -44.5% (active); in the assay on A549/ATCC NSCLC it was 16.6%; with 786-0 renal, -65.2% (active); in the assay with COLO 205 colon it was -62.1% (active).
In the case of `COc1ccccc1NC(=O)C1CC(c2ccc(F)cc2)=NO1` (stereo not given), the growth was 100% in the assay on NCI-H23 lung; 99.2% in the assay with NCI-H226 lung; 102% in the assay with NCI-H322M lung; 97.5% with HOP-62 NSCLC; 98.5% with NCI-H460 lung; 89.7% in the assay on HOP-92 NSCLC. Besides, the growth with NCI-H522 lung was 92.6%; with A549/ATCC NSCLC it was 95.2%; with 786-0 renal, 101%; in the assay with COLO 205 colon, 111%.
As to `N#Cc1c(-c2ccccc2)nc2c(c(-c3ccccc3)nn2-c2ccccc2)c1-c1ccc(O)cc1`, the growth is 44.1% in the assay with NCI-H23 lung; 54% in the assay with NCI-H226 lung; 66.9% in the assay with NCI-H322M lung; 25.3% in the assay on HOP-62 NSCLC; 9.14% (active) with NCI-H460 lung; 50.1% with HOP-92 NSCLC. Besides, the growth is 0.943% (active) in the assay with NCI-H522 lung, 41.4% with A549/ATCC NSCLC, 3.44% (active) with 786-0 renal and 41.9% with COLO 205 colon.
Consider `O=C(Nc1ccc(-c2ccc3c(c2)NC(=O)/C3=C\c2ccc[nH]2)cc1)NC1CC1`, for which the growth in the assay with NCI-H23 lung is 55.1%; in the assay on NCI-H226 lung, 101%; in the assay with NCI-H322M lung, 80.2%; in the assay with HOP-62 NSCLC it was 113%; in the assay with NCI-H460 lung, 59.8%; with HOP-92 NSCLC it was 125%. Besides, the growth in the assay with NCI-H522 lung is 89.6%; in the assay on A549/ATCC NSCLC it was 102%; in the assay with 786-0 renal, 110%; in the assay with COLO 205 colon it was 115%.
For the compound `COc1cc(CC(=O)c2ccc(O)c(OC)c2)ccc1O`, the growth was 103% with NCI-H23 lung; 81.9% in the assay with NCI-H226 lung; 89.6% with NCI-H322M lung; 91.4% in the assay with HOP-62 NSCLC; 100% in the assay with NCI-H460 lung; 84.5% in the assay with HOP-92 NSCLC. In addition, the growth in the assay on NCI-H522 lung was 88.4%; with A549/ATCC NSCLC, 79.5%; with 786-0 renal it was 104%; in the assay with COLO 205 colon it was 107%.
For `C=C1C(=O)O[C@H]2[C@H]1CC/C(COC(=O)NCc1c[nH]c3ccc(Br)cc13)=C\CC[C@@]1(C)O[C@@H]21`, the growth is 29.4% with NCI-H23 lung; 4.62% (active) with NCI-H226 lung; 74% in the assay on NCI-H322M lung; 58.5% in the assay with HOP-62 NSCLC; 24.1% in the assay on NCI-H460 lung; -46.3% (active) with HOP-92 NSCLC. The growth was -89.9% (active) in the assay with NCI-H522 lung, 49.1% with A549/ATCC NSCLC, -47.7% (active) in the assay on 786-0 renal and -78.2% (active) with COLO 205 colon.
Regarding `CCCCCN1C=C/C(=C\C(=O)N(C)c2ccc(Oc3ccccc3)cc2)c2ccccc21`, the growth with NCI-H23 lung was 68.4%; in the assay with NCI-H226 lung, 79.1%; in the assay on NCI-H322M lung it was 89.8%; with HOP-62 NSCLC it was 87.4%; with NCI-H460 lung it was 92%; in the assay with HOP-92 NSCLC, 47.7%. Also, the growth with NCI-H522 lung was 61.1%; in the assay with A549/ATCC NSCLC, 82.3%; in the assay on 786-0 renal it was 89.7%; in the assay with COLO 205 colon, 81.6%.
Turning to `C=CCN1C(=O)/C(=C/C(=O)OC)S/C1=N\NC(=O)c1cc2ccc1/C=C\c1ccc(cc1)/C=C\2`, the growth with NCI-H23 lung is 88.2%; in the assay on NCI-H226 lung, 87.5%; in the assay with NCI-H322M lung, 97.1%; in the assay on HOP-62 NSCLC, 107%; with NCI-H460 lung, 102%; in the assay on HOP-92 NSCLC it was 81.4%. For the same compound, the growth in the assay with NCI-H522 lung was 60.7%; in the assay with A549/ATCC NSCLC, 94.8%; in the assay with 786-0 renal, 91.2%; with COLO 205 colon, 110%.
As for `Cc1ccc(C(=O)/C(=C/c2ccc([N+](=O)[O-])cc2)SCc2ccc(Cl)cc2)cc1`, the growth in the assay with NCI-H23 lung was 61.8%; in the assay on NCI-H226 lung, 76.3%; in the assay with NCI-H322M lung it was 75.5%; in the assay on HOP-62 NSCLC it was 100%; in the assay with NCI-H460 lung, 74.6%; in the assay with HOP-92 NSCLC, 92%. The growth in the assay with NCI-H522 lung is 63.1%; in the assay with A549/ATCC NSCLC, 67.9%; with 786-0 renal, 52.1%; in the assay on COLO 205 colon it was 82.7%.
In the case of `CCOc1ccc(Nc2nc(-c3ccc4c(c3)NC(=O)CO4)cs2)cc1`, the growth in the assay with NCI-H23 lung is 45.7%; in the assay on NCI-H226 lung it was 46.9%; in the assay with NCI-H322M lung, 84.8%; in the assay with HOP-62 NSCLC it was 95.9%; in the assay on NCI-H460 lung it was 40.7%; in the assay on HOP-92 NSCLC it was 87.3%. Also, the growth in the assay on NCI-H522 lung is 14.6%; in the assay on A549/ATCC NSCLC, 71.7%; in the assay on 786-0 renal, 71.1%; with COLO 205 colon it was 88.5%.
Consider `COc1ccc(-c2nc(S(=O)(=O)c3ccccc3)c(S(=O)CC(=O)N3CCC(C)CC3)o2)cc1` (stereo not given), for which the growth in the assay with NCI-H23 lung is 54.1%; in the assay with NCI-H226 lung, 80.3%; in the assay with NCI-H322M lung it was 73.2%; in the assay with HOP-62 NSCLC, 76.6%; in the assay on NCI-H460 lung, 80.4%; in the assay with HOP-92 NSCLC, -22.6% (active). For the same compound, the growth in the assay with NCI-H522 lung is -86.6% (active); with A549/ATCC NSCLC, 77.4%; in the assay with 786-0 renal, 10.3%; in the assay with COLO 205 colon, 48.7%.

Values taken from PubChem BioAssay (NCI).
